Source: PubChem
p53null 39C kill: kills p53 null cells at the nonpermissive temperature; H1299 p53-null (neo) cells, 39C, ATPlite viability, 24 h; Potency, µM (highest dose often 46.1 µM), inactives show at the top dose activity, negative = cell killing, most hits filed as cytotoxic; 55,000 compounds, 0.97% hits;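 note: potency is the fitted concentration of half-maximal effect; 0% = DMSO only and -100% = full killing by 100 µM tamoxifen; nearly all actives have a fitted effect of over 50% in size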
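ATP-luminescence viability readout (ATPlite, 20 min RT) after 24 hr compound treatment at 39C of H1299-neo or H1299-p53A138V cells; titration up to 46 uM; normalized to DMSO and 100 uM tamoxifen; Hill-fit AC50.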
PMP22 txn: modulators of PMP22 gene transcription in S16 Schwann cells; S16 Pmp22-F2sN Schwann cells, FLuc/NLuc coincidence luminescence, 24 h; Potency, µM (highest dose often 57.5 µM), without a hit: at the highest dose activity change, negative = inhibition, most hits filed as inhibitors; 43,000 compounds, 2% hits; active = clear falling dose curves in both reporters; inconclusive = both reporters move, but less clearly or upward; inactive = either reporter flat; the % is the NLuc reporter signal; note: potency is the fitted concentration of half-maximal effect; % is set by controls: 0 for no effect and ±100 for the full control effect
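S16 Schwann cells carrying FLuc/NLuc coincidence reporter in the Pmp22 3' UTR treated with compound 24 h at 37C; FLuc then NLuc luminescence read sequentially by dual-luciferase reagents.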
S16 F2sN tox: cytotoxicity in S16 Pmp22-F2sN Schwann cells. S16 Pmp22-F2sN Schwann cells viability, CellTiter-Glo, 24 h. Potency, µM (top dose mostly 57.5 µM), inactives show top-dose activity change, negative = cytotoxicity, usual class: cytotoxic. 43,000 compounds, 0.48% hits. AID 1508642; note: potency is the fitted concentration of half-maximal effect; % is set by controls: 0 for no effect and ±100 for the full control effect; nearly all actives have a fitted effect of over 65% in size
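Luminescence from CellTiter-Glo, read by CCD camera after a 15 min room-temperature incubation, served as the viability signal. Reporter Schwann cells (S16 Pmp22-F2sN) had been treated with pin-transferred compounds for 24 h at 37C.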
GALC G270D act: galactocerebrosidase G270D activity enhancement, cell-based; 145M-Twi-hGALC-G270D cells (Twitcher mouse brain line with human GALC G270D), HMU-beta-Gal fluorescence, 48 h; 45,000 compounds, 0.1% hits; Potency, µM (series often up to 57.5 µM), usual class: activators; P54803; note: potency is the fitted concentration of half-maximal effect; 0% is about no effect; nearly all actives have a fitted effect of over 65% in size
Target sequence (P54803 whole entry G286D): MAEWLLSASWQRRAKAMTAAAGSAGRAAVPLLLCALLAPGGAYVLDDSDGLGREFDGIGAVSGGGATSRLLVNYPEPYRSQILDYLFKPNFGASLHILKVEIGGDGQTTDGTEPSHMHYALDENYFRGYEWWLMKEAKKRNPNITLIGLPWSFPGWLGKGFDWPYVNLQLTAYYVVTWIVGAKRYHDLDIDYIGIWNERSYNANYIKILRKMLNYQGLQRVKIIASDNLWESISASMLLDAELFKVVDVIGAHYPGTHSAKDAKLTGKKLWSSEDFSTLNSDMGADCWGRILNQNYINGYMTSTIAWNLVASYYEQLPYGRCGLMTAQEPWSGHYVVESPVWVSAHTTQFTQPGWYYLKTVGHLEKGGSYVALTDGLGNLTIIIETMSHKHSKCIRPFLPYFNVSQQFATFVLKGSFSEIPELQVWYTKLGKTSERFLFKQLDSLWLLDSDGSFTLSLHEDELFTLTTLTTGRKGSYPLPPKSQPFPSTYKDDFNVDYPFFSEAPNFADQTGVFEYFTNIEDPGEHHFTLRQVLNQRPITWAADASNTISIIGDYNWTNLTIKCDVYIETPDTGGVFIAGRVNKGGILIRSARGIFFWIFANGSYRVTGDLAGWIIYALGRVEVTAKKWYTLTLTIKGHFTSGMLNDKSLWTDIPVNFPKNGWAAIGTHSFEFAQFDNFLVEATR
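Mutant human GALC (G270D), stably expressed in a Twitcher mouse brain cell line lacking endogenous GALC, is measured in live-treated cells via 6-hexadecanoylamino-4-methylumbelliferyl-β-galactoside hydrolysis (0.1 mM final, pH 5.2) with fluorescent detection.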
p53null 32C kill: selectivity test: cytotoxicity in p53 null cells, permissive temperature; Potency, µM (titrated, usually from 46.1 µM), without a hit: at the highest dose activity change, negative = cytotoxicity, most hits filed as cytotoxic; AID 903; 55,000 compounds, 0.62% hits; H1299-neo p53 null cells, ATP luminescence, 24 h, 32C;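 note: potency is the fitted concentration of half-maximal effect; 0% = DMSO only and -100% = full killing by 100 µM tamoxifen; nearly all actives have a fitted effect of over 55% in size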
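Cells lacking p53 (H1299-neo) are plated at 600 per well and allowed to settle overnight at 37C. Test compounds (up to 46 uM) are added and held 24 hours at 32C, then ATP is quantified by luminescence.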
mTORC1 inh: mTORC1 pathway inhibition measured by phospho-rpS6; Potency, µM (doses to about 38.3 µM), for inactives: top-dose activity change, negative = inhibition, actives largely listed as inhibitors; Tsc2-/- p53-/- MEF, phospho-rpS6 immunofluorescence/PI, 24 h; 44,000 compounds, 0.78% hits;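 note: potency is the fitted concentration of half-maximal effect; plate controls were DMSO for no effect and rapamycin for full effect; nearly all actives have a fitted effect of over 50% in size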
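Tsc2-/-, p53-/- MEFs (empty-vector stable line) in DMEM + 10% FBS were treated with compounds 24 h at 37 degree Celsius, fixed, and immunostained for phospho-rpS6 (Alexa-488) with propidium iodide counterstain. Laser-scanning cytometry gave % positive cells, normalized against 7.5 nM rapamycin and DMSO.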
NLuc saturating: NanoLuc enzyme inhibition artifact for PMP22 screen. Secreted NLuc enzyme (filtered S16 cell medium), Nano-Glo luminescence. Potency, µM (top dose mostly 57.5 µM), inactives show at the highest dose activity change, negative = inhibition, actives largely listed as inhibitors. shares compounds with PMP22 txn. 690 compounds, 4% hits; note: potency is the fitted concentration of half-maximal effect; % is set by controls: 0 for no effect and ±100 for the full control effect
NLuc Km ctr: inhibits NanoLuc under Km conditions, PMP22 counter-screen; shares compounds with PMP22 txn; secreted NLuc enzyme, coelenterazine luminescence, Km conditions; Potency, µM (doses to about 57.5 µM), inactives show at the highest dose activity change, negative = inhibition, most hits filed as inhibitors; 690 compounds, 5% hits; AID 1508639; note: potency is the fitted concentration of half-maximal effect; % is set by controls: 0 for no effect and ±100 for the full control effect
FLuc counter: firefly luciferase enzyme inhibition artifact for PMP22 screen. 690 tested, under 10 active. purified P. pyralis FLuc, luminescence, 10 min. Potency, µM (series often up to 57.5 µM), without a hit: at the top dose activity, negative = inhibition, hits mostly inhibitors. AID 1508640. shares compounds with PMP22 txn; note: % of control where 0% means no effect
S16 viab conf: confirmation of cytotoxicity in S16 Pmp22-F2sN Schwann cells (luciferase reporters placed in the Pmp22 gene) | Potency, µM (titrated, usually from 57.5 µM), for inactives: at the top dose activity change, negative = viability loss, actives largely listed as cytotoxic | S16 Schwann cells viability, CellTiter-Glo ATP luminescence, 24 h | 690 compounds, 7% hits | shares compounds with PMP22 txn | AID 1508641; note: potency is the fitted concentration of half-maximal effect; % is set by controls: 0 for no effect and ±100 for the full control effect
PMP22 txn conf: PMP22 transcription modulation, confirmatory. shares compounds with PMP22 txn. Potency, µM (doses to about 57.5 µM), without a hit: at the top dose activity change, negative = inhibition, usual class: inhibitors. S16 Schwann cells Pmp22-F2sN, dual luciferase, 24 h. 690 compounds, 22% hits; active = clear falling dose curves in both reporters; inconclusive = both reporters move, but less clearly or upward; inactive = either reporter flat; the % is the FLuc reporter signal; note: potency is the fitted concentration of half-maximal effect
PMP22 prot conf: confirmation of modulators of rat PMP22 protein expression | S16 Schwann cells Pmp22-HiBiT, luminescence, 48 h | 95 tested, under 10 active | Potency, µM (series often up to 27.9 µM), for the others: top-dose activity change, negative = inhibition, actives largely listed as inhibitors | shares compounds with PMP22 txn
The depositor's hits bear a star; i = inactive; u = inconclusive; x = no result given; [ ] = dose if it differs, or a comment. This is a sample that favours compounds with a hit; in the whole collection about 3% have one here. Unless noted, calls come from the whole dose curve; as a rule, active = well fitted curve in the direction sought with a large enough effect; inconclusive = small, poorly fitted or top-dose-only effect, or another doubt; inactive = no such curve, though single readings can be large; an effect the other way counts as inactive or inconclusive.

SMILES	p53null 39C kill	PMP22 txn	S16 F2sN tox	GALC G270D act	p53null 32C kill	mTORC1 inh	NLuc saturating	NLuc Km ctr	FLuc counter	S16 viab conf	PMP22 txn conf	others
O=C(CSc1nc2cc(C(=O)NC3CCCC3)ccc2c(=O)n1CC1CCCO1)c1cccc(Cl)c1 (stereo not drawn)	0%	14µM*	28µM*	i	7%	0%	-19%	-5%	-6%	-7%	u
Cc1ccc2nc(-c3cccs3)c(Nc3c(C)cccc3C)n2c1	47%	u	u	i	21%	-15%	x	x	x	x	x
COc1cc(C(=O)Nc2c(C(=O)Nc3ccccc3F)oc3ccccc23)cc(OC)c1OC	-12%	17µM*	1%	i	4%	-8%	-3%	-4%	u	-2%	u
COc1ccccc1NC(=O)c1cc(S(=O)(=O)NCCC2=CCCCC2)ccc1F	2%	u	-4%	i	32%	-1%	x	x	x	x	x
O=C(Nc1nnc(S(=O)(=O)N2CCCc3ccccc32)s1)c1cccc(Cl)c1	-7%	-10%	-3%	i	-1%	10%	x	x	x	x	x
COc1cccc(CNC(=O)CCCn2c(=O)c3cccn3c3cccnc32)c1OC	-15%	-32%	0%	i	4%	-18%	x	x	x	x	x
CCCCNC(=O)CCC(=O)NNc1nc2ccccc2c2nc(C)nn12	21%	-26%	5%	i	1%	-14%	x	x	x	x	x
CCOC(=O)c1[nH]c(C)c(C(=O)NCc2ccccn2)c1C	3%	x	x	x	0%	x	x	x	x	x	x
COc1ccc(OCc2ccc(-c3nc(C#N)c(N4CCC(C)CC4)o3)o2)cc1	16%	6.7µM*	-3%	i	0%	-2%	-10%	0%	0%	8%	-3%
COc1cc(-c2noc(-c3ccc(NCc4ccco4)c([N+](=O)[O-])c3)n2)cc(OC)c1OC	-9%	3.2µM*	4%	i	1%	0%	u	u	-1%	-12%	u
CC(NC(=O)c1cccc(Nc2nc3ccccc3n3nnnc23)c1)c1ccccc1 (stereo not drawn)	-17%	11µM*	u	i	-3%	-15%	-1%	5%	4%	17µM*	u
COc1cccc(CNC(=O)Cc2c(C)c3c(cc(C)c4c(C)c(C)oc43)oc2=O)c1	1%	-2%	5%	i	2%	-6%	x	x	x	x	x
CC(C)Sc1ncc(Cl)c(C(=O)Nc2ccc(S(=O)(=O)N3CCCCC3)cc2)n1	-1%	-7%	-2%	i	-1%	-3%	x	x	x	x	x
CCOc1ccc(CCNc2ncnc3onc(C)c23)cc1OCC	-4%	4.7µM*	-24%	i	2%	u	-12%	-5%	-3%	-7%	-28%
CC(C)CCNC(=O)CCCn1c(=O)c2cccn2c2ccccc21	5%	6%	10%	i	20%	u	x	x	x	x	x
O=C(O)/C(=C1\OC(=O)c2ccccc21)c1ccccc1	13%	x	x	x	4%	x	x	x	x	x	x
Cc1ccccc1CNC(=O)C(=O)NCC(c1cccs1)S(=O)(=O)c1ccc(Cl)cc1 (stereo not drawn)	4%	15µM*	0%	i	3%	2%	-14%	-17%	4%	10%	-24%
CC(C)(C)c1ccc(C(=O)NCC(c2ccco2)S(=O)(=O)c2ccccc2)cc1 (stereo not drawn)	-3%	u	-29%	i	1%	2%	x	x	x	x	x
CCCN(C(=O)Cn1nc(Cc2ccncc2)c2ccccc2c1=O)c1ccccc1C	3%	13µM*	22%	i	-1%	-10%	u	u	-3%	8%	u
O=C(Nc1ccccc1C(F)(F)F)N1CCN(c2ccc3nnc(-c4ccc(F)cc4)n3n2)CC1	15%	16µM*	-7%	i	27%	-2%	-18%	-4%	-9%	-10%	u
COC(=O)c1ccccc1NC(=O)CSc1c2c(nc3ccc(Cl)cc13)CCCC2	-7%	18µM*	17%	i	22%	0%	-15%	4%	6%	u	u
COc1ccc(-n2nc3c(N4CCCC(C(=O)NCCc5ccc(C)cc5)C4)nnc(C)c3c2C)cc1 (stereo not drawn)	-29%	u	u	i	-11%	-12%	x	x	x	x	x
COC(=O)c1c(-c2ccc(Cl)cc2)noc1N1CCN(c2cccc(OC)c2)CC1	11%	7µM*	u	i	-6%	4%	u	-5%	4%	5%	12µM*
Cc1ccc(C(=O)CSc2nnc(-c3ccccc3)n2-c2ccccc2)cc1	-14%	-17%	u	i	-1%[9.22 µM]	9%	x	x	x	x	x
Cc1cccc(NC(=O)Nc2ccc(C)cc2Br)c1	x	x	x	x	-11%	x	x	x	x	x	x
